Screening data from PubChem BioAssay.
HCV inhibitor: inhibitors of hepatitis C virus infection | AID 651820 | hit rate 3.4% among 340,000 | Potency, µM (top dose mostly 41.8 µM), hits mostly inhibitors | Huh7.5.1 HCVcc-Cre infection, luciferase reporter, 44 h; active means well fitted inhibition curve with a large enough effect; inconclusive means small, poorly fitted or top-dose-only effect, or another doubt; inactive means no such curve, though single readings can be large or run the other way
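Infectious HCVcc-Cre (~0.5 moi) was added to cells just after compound, with cells seeded 4 h earlier at 1,000 per well. Luciferase activity after 44 h culture reported infection; substrate was incubated 15 min at room temperature before reading.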
MARV entry inh: blocks Marburg virus binding to or entry into cells; Potency, µM (highest dose often 37.8 µM), usual class: inhibitors; hit rate 1.8% among 300,000; Marburg virus pseudotyped entry inhibition, cell reporter; calls by dose curve; tested in HEK293 cells
LASV entry inh: inhibitors of Lassa virus binding or cell entry. Lassa virus pseudotype entry inhibition, cell reporter. Potency, µM (doses to about 37.9 µM), most hits filed as inhibitors. hit rate 1.2% among 300,000. AID 540256; calls by dose curve; tested in HEK293 cells; further: nearly all actives have a fitted effect of over 50% in size
FMDV antiviral: blocks foot and mouth disease virus; FMDV antiviral cell-based qHTS; Potency, µM (titrated, usually from 57.9 µM), usual class: inhibitors; hit rate 1.2% among 410,000; AID 1159524; calls by dose curve; tested in HEK293T cells; further: read-out not given here; nearly all actives have a fitted effect of over 45% in size
HCMV inh: blocks human cytomegalovirus replication | AID 1259415 | hit rate 4.5% among 410,000 | activity change, negative = inhibition, % at 57.5 µM | HFF cells, HCMV-luciferase reporter, 72 h; active compounds read low; in the data active means activity change below about -60%; inconclusive means no clear call, values can overlap the other calls; inactive means above about -39%
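Inhibition of viral replication was scored as loss of reporter luminescence in HFFs infected with HCMV-luciferase (MOI 1 PFU/cell) for 72 h; compounds tested at 2 doses, normalized to buffer and Salinomycin controls.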
Large screens that a line does not name were inactive; ! = not confirmed by another sample. Only some compounds are listed: those with a hit (about 7.9% of all), similar ones and a draw of the others.

O=C1CCC([N+](=O)[O-])C(c2ccc(C(F)(F)F)cc2)N1 (configuration not stated)	none
COc1ccc(OC)c(NC(=O)CCOc2cccc(C)c2)c1	HCV inhibitor 11µM, MARV entry inh inconclusive, LASV entry inh inconclusive, FMDV antiviral inconclusive
COc1cc(OC)c(NC(=O)Cn2c(=O)nc(-c3ccccc3)c3ccccc32)cc1Cl	none (no result: HCV inhibitor)
CC(C)c1ccc2nc3sc(C(=O)N4CCc5ccccc5C4)c(N)c3cc2c1	HCV inhibitor 10µM
COc1cc(CN(C(=O)c2ccc(C)cc2)c2ccccn2)cc(OC)c1OC	MARV entry inh inconclusive (no result: HCV inhibitor)
O=C(CCl)NC(Cc1ccccc1)c1ccccc1 (configuration not stated)	MARV entry inh inconclusive, FMDV antiviral inconclusive
C=C(C)COc1ccc(-c2[nH]ncc2-c2ccccc2)c(O)c1	MARV entry inh inconclusive, LASV entry inh 8.9µM, FMDV antiviral inconclusive, HCMV inh inconclusive
CCc1ccc(NC(=O)CN(c2ccc3c(c2)OCO3)S(=O)(=O)c2c(C)noc2C)cc1	FMDV antiviral inconclusive, HCMV inh -71 (no result: MARV entry inh, LASV entry inh)
CCCCN1CCC(CCC(=O)c2cc(Cl)c(N)cc2OC)CC1	none (no result: HCV inhibitor, MARV entry inh, LASV entry inh, HCMV inh)
CCN(CC)S(=O)(=O)c1ccc(Cl)c(NC(C)=O)c1	none
COc1ccc(-c2csc3ncnc(N4CCN(S(=O)(=O)c5ccc(C)cc5)CC4)c23)cc1	HCV inhibitor 11µM, MARV entry inh inconclusive
CNS(=O)(=O)c1ccc(NC(=O)Nc2cccc(F)c2)cc1	HCMV inh -101
COc1cc(/C=C/c2ccc3cccc(O)c3n2)ccc1O	HCV inhibitor 11µM (no result: MARV entry inh, LASV entry inh)
Cc1nc2c(ccc3nc(NC(=O)C(c4ccccc4)c4ccccc4)sc32)s1	HCV inhibitor 10µM, FMDV antiviral 13µM
COC(=O)C1=C(C)N(Cc2ccccc2)C(=S)NC1c1cccc(F)c1 (configuration not stated)	none (no result: HCV inhibitor, LASV entry inh, FMDV antiviral, HCMV inh)
Cc1cccc(NC(=O)Cc2coc3ccc4ccccc4c23)n1	HCV inhibitor inconclusive, MARV entry inh 6.5µM, LASV entry inh inconclusive, HCMV inh -70
COc1cc(C=NNc2ccccc2)ccc1OC(=O)c1ccccc1	none (no result: HCV inhibitor, MARV entry inh, LASV entry inh)
N#C/C(=C/c1ccc(N2CCCC2)c([N+](=O)[O-])c1)c1nc2ccccc2[nH]1	none
O=C(CN1C(=O)/C(=C\c2cccc(Br)c2)Oc2ccccc21)NCCCN1CCOCC1	HCV inhibitor 6.3µM (no result: MARV entry inh, LASV entry inh)
O=C1/C(=C/c2ccncc2)Cc2ccccc21	none (no result: MARV entry inh, LASV entry inh)
Cc1c(C(=O)N/N=C/c2cccs2)nc2ccccn12	MARV entry inh inconclusive, HCMV inh inconclusive
N#Cc1c(Nc2ccccc2Cl)s[nH]c1=O	HCMV inh -87
COc1ccc(Nc2nc(N3CCOCC3)nc(N3CCOCC3)n2)cc1	HCV inhibitor inconclusive (no result: MARV entry inh, LASV entry inh)
COc1ccc(NC(=O)c2ccc3[nH]c(C)cc(=O)c3c2)cc1	none (no result: HCV inhibitor)
C/C(=N\N(Cc1ccccc1)c1ccccc1)c1cccnc1	none (no result: MARV entry inh, LASV entry inh)
CC1(C)C[C@H](n2[nH]c(=O)c3c2NC(=O)CS[C@@H]3c2ccccc2)CCO1	none (no result: HCV inhibitor, LASV entry inh, FMDV antiviral, HCMV inh)
Cc1nc2c(ccc3nc(NC(=O)c4ccc5c(c4)OCCO5)sc32)s1	HCV inhibitor inconclusive, MARV entry inh inconclusive, HCMV inh -82 (no result: FMDV antiviral)
Cc1csc(NC(=O)/C=C/c2ccc3c(c2)OCO3)n1	HCV inhibitor inconclusive, MARV entry inh 4.5µM, LASV entry inh inconclusive
CC(C)C(=O)Nc1cccc(C(=O)Nc2cc([N+](=O)[O-])ccc2Cl)c1	HCV inhibitor inconclusive, HCMV inh inconclusive (no result: MARV entry inh, LASV entry inh)
Cc1cc(=O)[nH]c(SCC(=O)Nc2ccc(S(N)(=O)=O)cc2)n1	HCMV inh -61.4
O=C(c1nc[nH]c1C(=O)N1CCN(c2ccccc2)CC1)N1CCN(c2ccccc2)CC1	HCV inhibitor 3.5µM (no result: MARV entry inh, LASV entry inh)
CCOC(=O)N1CCN(C(=O)C2CCCCC2)CC1	none
Cc1cc(C)c2c(CC(=O)NC3CCS(=O)(=O)C3)coc2c1 (configuration not stated)	HCMV inh active (no result: MARV entry inh, LASV entry inh)
COCCNC(=O)C(c1ccc(C)o1)N(C(=O)C(=O)NC1CCCCC1)c1ccc(F)cc1 (configuration not stated)	none
O=C(Cn1ccc(NC(=O)OCc2ccccc2)nc1=O)NCc1ccc2c(c1)OCO2	none (no result: MARV entry inh, LASV entry inh)
CCOc1ccc(CN2C(=O)c3ccccc3Sc3ccc(C(=O)NCc4ccc(C)cc4)cc32)cc1	MARV entry inh 10µM, LASV entry inh inconclusive (no result: HCV inhibitor)
COc1ccc(Oc2ncc3nc(-c4cccs4)c(=O)n(CCC#N)c3n2)cc1	none (no result: HCV inhibitor, MARV entry inh, LASV entry inh, HCMV inh)
COC(=O)C1=C(C)N(Cc2ccccc2)C(=NCc2cc(OC)c(OC)c(OC)c2)NC1c1cccc(F)c1 (configuration not stated)	LASV entry inh inconclusive (no result: HCV inhibitor, FMDV antiviral, HCMV inh)
CN(Cc1ccccc1)C(=O)c1[nH]cnc1C(=O)Nc1ccc(Cl)cc1	HCV inhibitor inconclusive (no result: MARV entry inh, LASV entry inh)
CC(=O)c1c(C)[nH]c(C(=O)NCc2ccc(Cl)cc2)c1C	none (no result: HCV inhibitor, MARV entry inh, LASV entry inh)
CCOc1ccccc1NC(=O)NCc1ccccc1F	HCV inhibitor 11µM (no result: MARV entry inh, LASV entry inh)
Cc1ccc(N(C(=O)c2sc(C)nc2C)C(C(=O)NCc2ccco2)c2ccccc2)cc1 (configuration not stated)	MARV entry inh inconclusive, LASV entry inh 7.3µM, HCMV inh inconclusive (no result: FMDV antiviral)
COCCCNC(=O)CSc1nc2cc3c(cc2c(=O)n1CCCCCC(=O)NCc1ccc(OC)cc1)OCO3	none (no result: HCV inhibitor, MARV entry inh)
O=C(O)CCc1ccc(-c2ccc(Cl)cc2)n1-c1cccc(C(F)(F)F)c1	none (no result: HCV inhibitor)
Cc1ccc(NC(=O)CNc2ccc(Cl)c(Cl)c2)cc1S(=O)(=O)N(C)C	HCV inhibitor 6.3µM, MARV entry inh inconclusive, LASV entry inh inconclusive, FMDV antiviral inconclusive, HCMV inh -72
CC(=O)N1CCCc2cc(S(=O)(=O)N3CCCC(C(=O)Nc4ccc(C)c(F)c4)C3)ccc21 (configuration not stated)	FMDV antiviral inconclusive (no result: HCV inhibitor, MARV entry inh)
COc1ccc(C(=O)c2oc3ccc(OC)cc3c2NC(C)=O)cc1	HCV inhibitor inconclusive
CCCN(CC(=O)Nc1ccccc1C)C(=O)c1cccc(S(=O)(=O)N2CCc3ccccc3C2)c1	HCV inhibitor 22.4µM, MARV entry inh inconclusive, LASV entry inh inconclusive
CC1O[C@@H](O[C@@H]2C(O)C[C@H](O[C@@H]3C(O)C[C@@H](OC4CC[C@@]5(C)C6CC[C@]7(C)C(C8=CC(=O)OC8)CC[C@@]7(O)C6CC[C@@H]5C4)OC3C)OC2C)CC(O)[C@H]1O (some centres not stated)	none (no result: HCV inhibitor, MARV entry inh, LASV entry inh, HCMV inh)
CCOC(=O)N1CCC(N2Cc3cccc(C(=O)Nc4ccc(F)cc4)c3C2=O)CC1	HCV inhibitor inconclusive, HCMV inh -102
Cn1c2c(c(=O)[nH]c1=O)C(c1cccc(O)c1)C1=C(N2)c2ccccc2C1=O (configuration not stated)	HCV inhibitor inconclusive, MARV entry inh inconclusive, LASV entry inh inconclusive, FMDV antiviral inconclusive, HCMV inh -100
N#Cc1c(-c2ccco2)cc(C2CC2)nc1N	HCV inhibitor 25µM
CCN(CC)S(=O)(=O)c1ccc(/C=C/C(=O)Nc2cccc(F)c2)cc1	HCV inhibitor 13µM, LASV entry inh inconclusive, FMDV antiviral inconclusive, HCMV inh inconclusive
